# Reference: the supplement of paper PMC10849652
# About 7,900 targets were measured; listed, in parts, are those with a hit and a random draw of the rest. About 0.6% of all pairs of compound and target were hits. A number with no mark means an inactive call.
# Compound: CC(=O)c1cnc2ccc(-c3cc(Cl)c(O)c(Cl)c3)nc2c1N[C@H]1CC[C@H](CN(C)C)CC1
# Experiment: log2 fold change, soluble protein after heating vs DMSO (PISA); higher = thermal stabilisation; K562 cells, 10 uM, 30 min; active = over 0.2 and 3.5 SD of the protein, either way, in both replicates (recomputed)
# Method in brief: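 K562 cells at 2×10^6 cells/mL were given 10 μM compound for 30 min. Aliquots then went through 3 min of heating across 48°C-58°C, were pooled, and were extracted in PBS with 0.5% NP-40 at 4°C, and the supernatant after 21,000xg for 90 min was quantified by TMTpro 16plex LC-MS/MS with channel sums equalised. Thermal stability relative to control samples, from duplicates, is given as log2 fold change.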
# UniProt O95394, sequence (O95394 whole entry, looked up): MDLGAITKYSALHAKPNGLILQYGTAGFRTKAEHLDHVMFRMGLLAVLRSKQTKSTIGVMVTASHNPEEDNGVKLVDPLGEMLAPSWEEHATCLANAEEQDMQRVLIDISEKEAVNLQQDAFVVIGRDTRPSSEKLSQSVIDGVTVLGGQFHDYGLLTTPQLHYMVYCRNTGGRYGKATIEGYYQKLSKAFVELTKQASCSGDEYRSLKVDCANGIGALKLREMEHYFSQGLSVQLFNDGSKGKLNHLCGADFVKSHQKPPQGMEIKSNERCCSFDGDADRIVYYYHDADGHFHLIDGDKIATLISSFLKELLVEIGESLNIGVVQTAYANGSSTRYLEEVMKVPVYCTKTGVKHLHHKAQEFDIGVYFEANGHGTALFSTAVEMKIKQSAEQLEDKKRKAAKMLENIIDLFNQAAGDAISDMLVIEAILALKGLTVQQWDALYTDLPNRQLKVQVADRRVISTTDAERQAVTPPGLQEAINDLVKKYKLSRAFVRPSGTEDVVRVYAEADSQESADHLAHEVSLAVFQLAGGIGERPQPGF
# UniProt O75400, sequence (O75400 whole entry, looked up): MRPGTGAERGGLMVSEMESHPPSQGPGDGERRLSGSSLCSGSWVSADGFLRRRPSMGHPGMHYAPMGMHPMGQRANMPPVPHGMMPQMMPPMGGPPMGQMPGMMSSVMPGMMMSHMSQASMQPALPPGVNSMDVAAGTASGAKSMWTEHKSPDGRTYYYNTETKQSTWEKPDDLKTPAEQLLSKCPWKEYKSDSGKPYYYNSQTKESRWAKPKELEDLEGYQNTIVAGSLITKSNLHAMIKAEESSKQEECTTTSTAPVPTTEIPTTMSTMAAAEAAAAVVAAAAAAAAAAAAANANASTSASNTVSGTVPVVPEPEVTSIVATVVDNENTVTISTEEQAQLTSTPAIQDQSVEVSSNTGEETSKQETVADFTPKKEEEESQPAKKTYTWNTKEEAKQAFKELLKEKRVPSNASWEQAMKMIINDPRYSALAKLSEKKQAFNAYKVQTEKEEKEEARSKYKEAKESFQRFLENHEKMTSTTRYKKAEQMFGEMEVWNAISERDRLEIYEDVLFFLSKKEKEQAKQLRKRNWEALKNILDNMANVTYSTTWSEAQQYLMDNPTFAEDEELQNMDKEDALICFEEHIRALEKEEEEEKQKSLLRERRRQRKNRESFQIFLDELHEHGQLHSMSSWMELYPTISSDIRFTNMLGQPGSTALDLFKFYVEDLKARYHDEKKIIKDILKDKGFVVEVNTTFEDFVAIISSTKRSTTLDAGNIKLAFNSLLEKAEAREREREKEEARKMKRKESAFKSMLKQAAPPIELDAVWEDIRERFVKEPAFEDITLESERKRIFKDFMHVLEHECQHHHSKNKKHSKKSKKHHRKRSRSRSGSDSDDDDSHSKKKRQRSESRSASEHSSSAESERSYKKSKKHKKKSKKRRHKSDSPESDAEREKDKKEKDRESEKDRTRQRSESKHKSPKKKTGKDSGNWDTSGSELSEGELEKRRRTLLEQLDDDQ
# UniProt Q9UG56, sequence (Q9UG56 whole entry, looked up): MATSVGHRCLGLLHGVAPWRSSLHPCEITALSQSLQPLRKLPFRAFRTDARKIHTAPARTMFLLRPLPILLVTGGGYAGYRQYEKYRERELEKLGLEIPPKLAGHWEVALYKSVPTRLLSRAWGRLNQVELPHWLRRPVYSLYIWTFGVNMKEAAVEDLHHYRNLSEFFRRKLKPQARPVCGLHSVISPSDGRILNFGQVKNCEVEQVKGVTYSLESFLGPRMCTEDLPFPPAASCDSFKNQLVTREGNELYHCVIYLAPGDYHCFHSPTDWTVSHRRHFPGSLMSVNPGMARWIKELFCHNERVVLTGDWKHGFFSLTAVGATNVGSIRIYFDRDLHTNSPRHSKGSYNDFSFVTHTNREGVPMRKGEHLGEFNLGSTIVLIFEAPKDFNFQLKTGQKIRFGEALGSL
# UniProt Q9Y478, sequence (Q9Y478 whole entry, looked up): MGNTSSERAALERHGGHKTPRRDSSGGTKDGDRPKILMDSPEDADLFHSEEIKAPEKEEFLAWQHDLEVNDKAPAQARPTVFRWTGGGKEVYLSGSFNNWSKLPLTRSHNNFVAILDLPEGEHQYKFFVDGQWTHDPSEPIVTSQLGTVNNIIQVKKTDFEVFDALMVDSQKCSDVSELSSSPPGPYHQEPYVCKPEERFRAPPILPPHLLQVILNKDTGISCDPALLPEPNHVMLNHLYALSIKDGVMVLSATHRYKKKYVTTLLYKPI
# UniProt Q9BRP1, sequence (Q9BRP1 whole entry, looked up): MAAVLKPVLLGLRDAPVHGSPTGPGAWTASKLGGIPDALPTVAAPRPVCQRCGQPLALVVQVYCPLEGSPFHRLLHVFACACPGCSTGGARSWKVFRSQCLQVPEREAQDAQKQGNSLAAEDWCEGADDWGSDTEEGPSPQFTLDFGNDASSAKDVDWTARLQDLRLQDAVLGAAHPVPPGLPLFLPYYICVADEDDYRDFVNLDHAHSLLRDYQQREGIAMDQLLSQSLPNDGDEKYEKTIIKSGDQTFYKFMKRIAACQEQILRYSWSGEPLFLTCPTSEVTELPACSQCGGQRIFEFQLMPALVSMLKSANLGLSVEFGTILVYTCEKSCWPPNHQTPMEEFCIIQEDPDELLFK
# UniProt P49585, sequence (P49585 whole entry, looked up): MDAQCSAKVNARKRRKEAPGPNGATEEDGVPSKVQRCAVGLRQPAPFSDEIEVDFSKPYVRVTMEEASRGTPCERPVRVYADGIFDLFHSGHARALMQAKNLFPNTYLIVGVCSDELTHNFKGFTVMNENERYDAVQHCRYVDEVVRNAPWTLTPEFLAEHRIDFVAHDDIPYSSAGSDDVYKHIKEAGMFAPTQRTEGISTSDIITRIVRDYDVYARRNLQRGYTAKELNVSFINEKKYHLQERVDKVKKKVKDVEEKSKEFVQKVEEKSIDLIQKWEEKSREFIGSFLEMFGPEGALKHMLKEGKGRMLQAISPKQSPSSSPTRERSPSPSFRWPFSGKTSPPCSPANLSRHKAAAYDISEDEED
# UniProt Q86T03, sequence (Q86T03 whole entry, looked up): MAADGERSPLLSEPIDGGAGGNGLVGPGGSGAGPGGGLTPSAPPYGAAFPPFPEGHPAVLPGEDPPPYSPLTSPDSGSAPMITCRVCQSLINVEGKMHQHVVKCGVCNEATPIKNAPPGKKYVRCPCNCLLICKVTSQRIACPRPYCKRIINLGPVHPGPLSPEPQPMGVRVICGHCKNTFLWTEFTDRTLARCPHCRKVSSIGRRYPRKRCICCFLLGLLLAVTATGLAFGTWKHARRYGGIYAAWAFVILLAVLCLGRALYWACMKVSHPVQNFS
# UniProt Q8N165, sequence (Q8N165 whole entry, looked up): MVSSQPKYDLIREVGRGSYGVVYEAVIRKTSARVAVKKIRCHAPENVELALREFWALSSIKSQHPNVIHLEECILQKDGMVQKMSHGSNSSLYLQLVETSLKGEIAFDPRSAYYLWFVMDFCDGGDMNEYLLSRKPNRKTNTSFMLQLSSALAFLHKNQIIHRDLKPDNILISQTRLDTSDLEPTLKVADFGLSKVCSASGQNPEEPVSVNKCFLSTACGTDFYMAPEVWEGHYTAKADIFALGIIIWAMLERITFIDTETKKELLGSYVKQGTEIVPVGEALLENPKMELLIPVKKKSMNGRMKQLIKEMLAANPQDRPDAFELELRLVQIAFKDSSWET
# UniProt Q96A00, sequence (Q96A00 whole entry, looked up): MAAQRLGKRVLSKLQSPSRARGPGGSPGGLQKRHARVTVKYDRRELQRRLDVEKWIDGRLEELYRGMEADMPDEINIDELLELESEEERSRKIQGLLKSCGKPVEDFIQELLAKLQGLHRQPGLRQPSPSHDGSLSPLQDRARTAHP
# UniProt O96011, sequence (O96011 whole entry, looked up, change not shown): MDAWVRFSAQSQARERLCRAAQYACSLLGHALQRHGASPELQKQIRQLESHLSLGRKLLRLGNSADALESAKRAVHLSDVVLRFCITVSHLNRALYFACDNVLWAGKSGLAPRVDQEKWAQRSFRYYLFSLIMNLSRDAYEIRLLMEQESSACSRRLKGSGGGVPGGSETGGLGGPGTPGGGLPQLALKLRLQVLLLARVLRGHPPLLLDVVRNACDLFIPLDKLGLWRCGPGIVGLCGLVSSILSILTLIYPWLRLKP
# UniProt P53609, sequence (P53609 whole entry, looked up): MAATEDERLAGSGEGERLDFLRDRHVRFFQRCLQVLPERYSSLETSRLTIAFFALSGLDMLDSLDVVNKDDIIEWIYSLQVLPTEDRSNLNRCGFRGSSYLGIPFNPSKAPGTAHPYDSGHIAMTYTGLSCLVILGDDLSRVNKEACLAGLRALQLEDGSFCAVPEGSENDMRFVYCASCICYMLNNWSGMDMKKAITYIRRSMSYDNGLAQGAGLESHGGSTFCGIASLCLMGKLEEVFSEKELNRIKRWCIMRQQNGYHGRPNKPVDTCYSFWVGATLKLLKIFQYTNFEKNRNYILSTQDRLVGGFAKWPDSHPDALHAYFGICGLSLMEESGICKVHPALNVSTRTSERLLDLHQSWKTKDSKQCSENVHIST
# UniProt P62333, sequence (P62333 whole entry, looked up): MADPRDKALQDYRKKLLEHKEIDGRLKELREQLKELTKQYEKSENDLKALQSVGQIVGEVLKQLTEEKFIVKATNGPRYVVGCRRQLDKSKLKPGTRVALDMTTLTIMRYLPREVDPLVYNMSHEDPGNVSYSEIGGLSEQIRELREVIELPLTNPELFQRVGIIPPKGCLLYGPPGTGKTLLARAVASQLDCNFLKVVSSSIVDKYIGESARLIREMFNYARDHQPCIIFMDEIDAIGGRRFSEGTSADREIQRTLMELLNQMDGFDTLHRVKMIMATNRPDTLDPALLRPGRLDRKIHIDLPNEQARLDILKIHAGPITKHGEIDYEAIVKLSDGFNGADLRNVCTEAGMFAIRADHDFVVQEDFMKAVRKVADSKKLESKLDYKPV
# UniProt Q9Y244, sequence (Q9Y244 whole entry, looked up): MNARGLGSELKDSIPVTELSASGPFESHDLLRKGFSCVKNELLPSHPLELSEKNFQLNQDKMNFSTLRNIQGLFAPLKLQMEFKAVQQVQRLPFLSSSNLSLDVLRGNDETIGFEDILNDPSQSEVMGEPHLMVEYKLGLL
row,Target,log2 fold change
1,PHF5A (UniProt Q7RTV0),0.008
2,PRKAR2A (UniProt P13861),-0.696 (active)
3,PRUNE1 (UniProt Q86TP1),0.012
4,POMP (UniProt Q9Y244),-0.002
5,PPT2 isoform 3 (UniProt Q9UMR5),-0.04
6,PIP4P1 isoform 2 (UniProt Q86T03),-0.002
7,POLD1 (UniProt P28340),-0.081
8,PGGT1B (UniProt P53609),-0.062
9,PPP1R14A (UniProt Q96A00),0.036
10,PRMT3 (UniProt O60678),-0.023
11,PEX11B (UniProt O96011),0.032
12,PCYT1A (UniProt P49585),-0.007
13,PISD (UniProt Q9UG56),-0.068
14,PSMD5 (UniProt Q16401),0.047
15,PRPF40A (UniProt O75400),-0.149
16,PDIK1L (UniProt Q8N165),-0.693 (active)
17,PMPCA (UniProt Q10713),-0.029
18,PDCD2L (UniProt Q9BRP1),0.07
19,PSMC6 (UniProt P62333),0.044
20,PRKAB1 (UniProt Q9Y478),-0.184
21,PDSS2 (UniProt Q86YH6),0.058
22,POLA1 (UniProt P09884),-0.02
23,PGM3 isoform 4 (UniProt O95394),-0.091
